Results on 33 molecules are retold here after the supplement of paper PMC12340641.

Where a name gives a salt, the structure may show the parent alone.

For this assay, the target named is IKZF1 (dCK*-IKZF1 fusion in HEK293FT) (UniProt Q13422). Description: inhibition of IKZF1 HTRF signal (DMSO = 0%, pomalidomide 10 uM = 100%); higher = lower IKZF1 protein level. Particulars: compound concentration: 5 uM, overnight (~20 h). In short, it runs like this: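 Compound was tested at 5 μM in single wells on HEK293FT cells (2000/well, 384-well) stably carrying an IKZF1 fusion, overnight at 37 °C. Total IKZF1 was measured in lysates with a commercial HTRF antibody kit as the background-subtracted 665/620 nm time-resolved FRET ratio. The reported figure is percent inhibition of IKZF1 signal, scaled per plate between vehicle and a reference degrader. The vehicle anchor was 0% and the degrader anchor 100%.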
IKZF1 (dCK*-IKZF1 fusion in HEK293FT), sequence (Q13422 whole entry, looked up, the tested form may be a part): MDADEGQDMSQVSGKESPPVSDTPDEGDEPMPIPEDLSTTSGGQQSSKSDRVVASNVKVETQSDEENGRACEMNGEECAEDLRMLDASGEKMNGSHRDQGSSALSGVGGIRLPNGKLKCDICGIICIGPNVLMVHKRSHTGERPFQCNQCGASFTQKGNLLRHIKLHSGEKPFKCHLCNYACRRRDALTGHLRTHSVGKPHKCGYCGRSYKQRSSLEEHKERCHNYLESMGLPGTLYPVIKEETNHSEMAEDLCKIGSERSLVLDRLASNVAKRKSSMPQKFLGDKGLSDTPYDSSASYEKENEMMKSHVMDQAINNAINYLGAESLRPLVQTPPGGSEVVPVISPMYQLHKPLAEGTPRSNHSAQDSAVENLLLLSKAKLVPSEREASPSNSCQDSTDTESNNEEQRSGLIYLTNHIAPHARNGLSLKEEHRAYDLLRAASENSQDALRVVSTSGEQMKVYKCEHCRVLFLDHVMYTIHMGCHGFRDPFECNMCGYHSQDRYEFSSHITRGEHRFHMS
(In TR-FRET formats the signal depends on donor and acceptor labels being close together.)
As to `COC1=C2C[C@@H](C)C[C@H](OC)[C@H](O)[C@@H](C)/C=C(\C)[C@H](OC(N)=O)[C@@H](OC)/C=C\C=C(/C)C(=O)NC(=CC1=O)C2=O` [Geldanamycin], the “inhibition of IKZF1 HTRF signal” value turned out to be 57.7%. Regarding `CN1CCN(c2ncc(-c3cc(Cl)cc(Cl)c3Cl)c(N)n2)CC1` [sipatrigine], the “inhibition of IKZF1 HTRF signal” value is 11.5%.

As to `O=C(O)c1ccccc1Nc1ccc(CCc2ccc(Cl)c(Cl)c2)cc1`, the “inhibition of IKZF1 HTRF signal” value is -23.6%. Under `O=C(CCCCCCC(=O)NO)NO` stands -47.9%. Next, `O=C(OC)C1=C(C)NC(C)=C(C(OCCCN3CCC(C4=CC=CC=C4)(C5=CC=CC=C5)CC3)=O)[C@@H]1[C@]2=CC=CC([N+]([O-])=O)=C2` [dexniguldipine]: -24.7%. Regarding `O=C(Nc1cc(C(F)(F)F)cc(C(F)(F)F)c1)Nc1c(Br)cc(Br)cc1-c1nnn[nH]1`, the “inhibition of IKZF1 HTRF signal” value is -17%. Next, `CC(CNC1CCCCC1)OC(=O)c1ccccc1` (stereo not drawn) [hexylcaine]: -36.3%. Next, `COC(=O)C1=C(C)NC(C)=C(C(=O)OCC(C)C)C1c1ccccc1[N+](=O)[O-]` (stereo not drawn) [Nisoldipine]: -28.1%; `CCCCC/N=c1/ccn(Cc2ccccc2)c2ccccc12`: -21.7%. Turning to `NC(=O)c1nnn(Cc2cc(Cl)c(C(=O)c3ccc(Cl)cc3)c(Cl)c2)c1N` [carboxyamidotriazole], the “inhibition of IKZF1 HTRF signal” value was -49.1%. Next, `CC(O)(C(=O)Nc1ccc(S(=O)(=O)c2ccccc2)cc1)C(F)(F)F` (stereo not drawn): -44.3%; `CN(C)CCCN1c2ccccc2Sc2ccc(C(F)(F)F)cc21`: -28.3%.

Turning to `Cc1cc(Nc2ncc(Cl)c(Nc3ccccc3S(=O)(=O)C(C)C)n2)c(OC(C)C)cc1C1CCN(CC(=O)NCCOCCOCCOCCOCCOCCNc2cccc3c2C(=O)N(C2CCC(=O)NC2=O)C3=O)CC1` (stereo not drawn), the “inhibition of IKZF1 HTRF signal” value amounted to 54.5%. Next, `Oc1c(Cl)cc(Cl)cc1Sc1cc(Cl)cc(Cl)c1O`: 7.52%; `CNC(=O)c1cccc(-c2ccc3c(N4CCOC[C@@H]4C)nc(N4CCOC[C@@H]4C)nc3n2)c1` [Vistusertib (AZD2014)]: 69.4%. Under `COc1ccc2c(C)nc(Nc3nc(C)c(C)c(O)n3)nc2c1` [madrasin] stands -28.1%; under `COc1cc(C(=O)NS(=O)(=O)c2ccccc2C)ccc1Cc1cn(C)c2ccc(NC(=O)OC3CCCC3)cc12` [Zafirlukast (Accolate)], -6.19%; under `CC(NCCC(c1ccccc1)c1ccccc1)c1ccccc1` (stereo not drawn) [fendiline], -38%. Under `COc1cccc2c(O)c3c(O)c4c(c(O)c3c(O)c12)=C(O[C@H]1C[C@H](N)[C@H](O)[C@H](C)O1)C[C@](O)(C(=O)CO)C=4` [Doxorubicin HCl] stands 40.1%. Turning to `O=C1Nc2ccc(I)cc2/C1=C/c1cc(Br)c(O)c(Br)c1`, the “inhibition of IKZF1 HTRF signal” value was -34.2%. Under `CC[C@@]1(O)C(=O)OCc2c1cc1n(c2=O)Cc2cc3c(N)cccc3nc2-1` [9-aminocamptothecin] stands 31.3%; under `O=C1[C@H]2CCCC[C@H]2C(=O)N1CCCCN1CCN(c2nsc3ccccc23)CC1` [Perospirone], 16.4%. Under `CN1CCN(Cc2ccc(-c3cnc4[nH]cc(-c5ccc6[nH]ccc6c5)c4c3)cc2)CC1` stands -32.6%; under `COc1cc(OC)c(/C=C2/C(=O)Nc3ccccc32)c(OC)c1`, -15.9%; under `CO[C@H]1O[C@@H]2O[C@@]3(C)CC[C@H]4[C@H](C)CC[C@@H]([C@H]1C)[C@@]24OO3` [Artemether], -2.04%. Consider `CSc1nc2cc(Cl)c(Oc3cccc(Cl)c3Cl)cc2[nH]1`, for which the “inhibition of IKZF1 HTRF signal” value was -43%. Next, `O=c1[nH]c(=O)n([C@H]2C[C@H](O)[C@@H](CO)O2)cc1F` [Floxuridine]: 14.5%; `CCOC(=O)Nc1nc2ccccc2[nH]1`: -22.3%; `COc1ccc(/C=C/C(=O)/C=C(O)/C=C/c2ccc(OC)c(OC)c2)cc1OC` [Dimethylcurcumin, ASC-J9]: -40.7%. For `C[C@@H]1CC(=O)c2c(ccc3c2C(=O)c2cccc(O)c2C3=O)C1` [ochromycinone], the “inhibition of IKZF1 HTRF signal” value came out at 14.5%. `NCCNc1ccc(NCCN)c2c1C(=O)c1ccncc1C2=O.O=C(O)/C=C\C(=O)O.O=C(O)/C=C\C(=O)O` [Pixantrone (dimaleate)]: the “inhibition of IKZF1 HTRF signal” value is -28.2%. With `COc1ccccc1Oc1c(NS(=O)(=O)c2ccc(C)cn2)nc(-c2ccncc2)nc1OC` [Avosentan], the “inhibition of IKZF1 HTRF signal” value is -39.7%. Next, `COCC(=O)O[C@]1(CCN(C)CCCc2nc3ccccc3[nH]2)CCc2cc(F)ccc2[C@@H]1C(C)C` [mibefradil]: -3.89%.
